This note sets out measurements from the supplement of paper PMC6555819.

Assay in all cases: PBM binding z-score (relative to random genomic background probes); higher = stronger binding; sequences stand for … in GC…GCGATTGACAGCGTAGAATGAAGG
In experiment [1] the test system is PPARg:RXRa DBDmut IVT, anti-RXR (DBD mutation: RXRa K156A/R161A, NR concentration 270 nM, RXRa partner concentration 90 nM). The method, boiled down:
(§1)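 The probes on custom Agilent 4×180K protein-binding microarrays were double-stranded, with 34-nt variable regions bearing direct-repeat seeds, single-nucleotide variants, half-site ablations and random human genomic background sequences. Incubation lasted 1 h with ligand-free nuclear receptor dimers in PBS pH 7.4, 2% milk, 0.02% Triton X-100, 1 mM DTT, 0.2 mg/mL BSA and 0.4 mg/ml salmon testes DNA. Antibodies against each partner (one per run) detected bound dimers, and fluorescence scans were regression-normalized. Binding z-scores take the random background probes as reference.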

The subject of experiment [2] is PPARg:RXRa IVT, anti-PPARg (NR concentration 270 nM, RXRa partner concentration 90 nM). The procedure, abridged:
as §1

The subject of experiment [3] is PPARg DBDmut:RXRa IVT, anti-PPARg (DBD mutation: PPARg1 K132A/R137A, NR concentration 270 nM, RXRa partner concentration 90 nM). The method, boiled down: as §1
Experiment [4] concerns PPARg DBDmut IVT, anti-PPARg (DBD mutation: PPARg1 K132A/R137A, NR concentration 270 nM). The method, boiled down: as §1
Experiment [5] concerns PPARg homodimer (NR concentration 180 nM). The procedure, abridged: as §1
Experiment [6] deals with PXR:RXRa (NR concentration 270 nM, RXRa partner concentration 90 nM). The procedure, abridged: as §1
The subject of experiment [7] is PXR homodimer (NR concentration 270 nM). The method, boiled down:
as §1

Experiment [8] has as its system RARa:RXR (NR concentration 270 nM, RXRa partner concentration 90 nM). The procedure, abridged: as §1
In experiment [9] the test system is RARa homodimer (NR concentration 270 nM). The procedure, abridged: as §1
Experiment [10] deals with RARb:RXRa (NR concentration 270 nM, RXRa partner concentration 90 nM). The procedure, abridged: as §1
Experiment [11] has as its system RARb homodimer (NR concentration 270 nM). The method, boiled down:
as §1

Experiment [12] deals with RARg:RXRa (NR concentration 270 nM, RXRa partner concentration 90 nM). The method, boiled down:
as §1

Experiment [13] deals with RARg homodimer (NR concentration 270 nM). The procedure, abridged: as §1
Experiment [14] concerns RXRa DBDmut IVT, anti-RXR (DBD mutation: RXRa K156A/R161A, NR concentration 90 nM). The method, boiled down: as §1
The subject of experiment [15] is RXRa homodimer (NR concentration 180 nM). The procedure, abridged:
as §1

The subject of experiment [16] is THRa:RXRa (NR concentration 90 nM, RXRa partner concentration 90 nM). The method, boiled down: as §1
Experiment [17] relates to THRa homodimer (NR concentration 90 nM). The procedure, abridged: as §1
Experiment [18] deals with VDR:RXRa (NR concentration 270 nM, RXRa partner concentration 90 nM). The method, boiled down: as §1
The subject of experiment [19] is VDR homodimer (NR concentration 270 nM). The method, boiled down: as §1

As to ATCTCTAGGTAAAGATAGTTCAGTAAATGCAAAT, the PBM binding z-score in experiment [1] was found to be 1.89; in experiment [2], 1.77; in experiment [3], 1.18; in [4], 0.812; in [5], 0.801; in [6] it was 1.14. Moreover, the PBM binding z-score in [7] turned out to be 0.936; in [8], 0.952; in experiment [9] it was 1.67; in [10], 0.706; in [11] it was 1.08; in [12], 0.439. Moreover, the PBM binding z-score worked out at 0.876 in experiment [13]; 0.336 in experiment [14]; 0.446 in [15]; 0.803 in experiment [16]; 0.595 in experiment [17]; 1.22 in experiment [18]. In addition, the PBM binding z-score in experiment [19] amounted to 0.651.
Regarding AACTCTAGGTAAAAGTTCAGTGAATCCCGAGGAT, the PBM binding z-score amounted to 2.73 in experiment [1]; 3.74 in experiment [2]; 1.15 in experiment [3]; 0.487 in [4]; 1.93 in [5]; 1.83 in experiment [6]. Also, the PBM binding z-score is 1.06 in experiment [7]; 1.75 in experiment [8]; 0.344 in experiment [9]; 2.42 in experiment [10]; 2.27 in [11]; 1.77 in [12]. In addition, the PBM binding z-score came to 1.69 in experiment [13]; 0.858 in [14]; 1.76 in experiment [15]; 1.22 in experiment [16]; 0.014 in experiment [17]; 1.11 in experiment [18]. Besides, the PBM binding z-score in experiment [19] came to 1.4.
Consider GTACCAAGGTGCATAGGTCGTTGATGAGTAGGCG, for which the PBM binding z-score in experiment [1] is -0.499; in [2], 0.0785; in [3] it was -0.485; in experiment [4], -0.265; in experiment [5], 0.243; in [6] it was 0.269. In addition, the PBM binding z-score in experiment [7] was -0.124; in [8], 1.1; in [9] it was -0.294; in experiment [10] it was 0.748; in experiment [11], 0.393; in experiment [12] it was 0.769. Also, the PBM binding z-score was 0.407 in [13]; 0.546 in [14]; 1.3 in experiment [15]; 0.111 in experiment [16]; -0.427 in experiment [17]; 0.717 in experiment [18]. The PBM binding z-score in experiment [19] was determined as 0.968.
As for TCTATTAGTTGAAGGGCCACCGACGAGTCCGTTT, the PBM binding z-score in [1] is 2.33; in experiment [2], 0.338; in experiment [3] it was 0.273; in experiment [4], 0.346; in experiment [5], 1.31; in experiment [6], 0.576. Moreover, the PBM binding z-score in experiment [7] was 0.557; in experiment [8], 0.817; in [9], 1.15; in [10], 1.07; in experiment [11], 0.971; in experiment [12], 0.277. For the same sequence, the PBM binding z-score in experiment [13] came to 0.128; in [14] it was 1.69; in experiment [15], 0.47; in [16] it was 0.074; in experiment [17], 0.396; in [18] it was 0.591. The PBM binding z-score in [19] is 1.35.
For CCGACTGGTGCAGAAAGGTTACCATACCATCCGG, the PBM binding z-score in [1] is -0.779; in [2], -0.294; in experiment [3], -0.872; in experiment [4], -1.11; in experiment [5], 1.03; in experiment [6], 1. Also, the PBM binding z-score was 0.0978 in experiment [7]; 1.65 in [8]; -0.557 in experiment [9]; 1.43 in [10]; 1.73 in [11]; 1.16 in experiment [12]. Further, the PBM binding z-score in experiment [13] was 0.812; in [14], -0.6; in experiment [15], 1.61; in experiment [16], 0.935; in experiment [17], -0.35; in [18] it was 0.685. Besides, in experiment [19], the PBM binding z-score was -0.229.
Turning to CGAACTAGGGCATCCAGGACAGTGAATACATTGA, the PBM binding z-score was 7.07 in experiment [1]; 6.16 in [2]; 1.33 in experiment [3]; 1.16 in [4]; 0.204 in experiment [5]; -0.0736 in experiment [6]. The PBM binding z-score in experiment [7] was 0.524; in experiment [8], 0.0025; in [9], -0.274; in experiment [10], 1.3; in experiment [11], 0.585; in experiment [12], 0.674. In addition, the PBM binding z-score was 1.17 in experiment [13]; 0.66 in [14]; 0.135 in experiment [15]; 1.61 in experiment [16]; 0.745 in [17]; 0.492 in [18]. Also, the PBM binding z-score in experiment [19] is 0.366.
Turning to GGTAGCAGGCCATTTGGGTCACTCAATGACGGGC, the PBM binding z-score in experiment [1] was 0.966; in experiment [2] it was 2.81; in [3], -0.125; in [4], -0.507; in experiment [5], 0.75; in [6] it was 0.505. The PBM binding z-score in experiment [7] is -0.0413; in [8] it was 0.741; in [9], -0.36; in [10], 1.75; in [11] it was 2.01; in experiment [12], 1.27. Also, the PBM binding z-score in experiment [13] was 1.83; in [14], -0.513; in experiment [15], 0.775; in experiment [16] it was 1.84; in experiment [17], 0.696; in experiment [18], 1.14. In [19], this sequence yielded a PBM binding z-score of 0.494.
